Screens as filed in PubChem BioAssay.
In the library only some 2.4% were active in any assay of this set; here they are far more common.
POLK inh = inhibitors of human DNA polymerase kappa | actives 0.53% (n = 400,000) | Q9UBT6 | AID 588579 | Potency, µM (highest dose often 107 µM), for inactives: at the highest dose activity, negative = inhibition, usual class: inhibitors | purified Pol kappa, fluorescent DNA synthesis assay, 10 min; also: % is scaled to controls: 0 for no effect and ±100 for the full control effect
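Here, compound and 10 nM enzyme are combined for 15 min at room temperature; adding 50 nM substrate (final) starts DNA synthesis, tracked by fluorescence at 0 and 10 min against buffer-only wells.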
WRN helicase inh = inhibitors of human WRN helicase | Q14191 | WRN helicase unwinding, fluorescent forked duplex, kinetic | Potency, µM (titrated, usually from 114 µM), without a hit: at the top dose activity change, negative = inhibition, hits mostly inhibitors | actives 0.46% (n = 360,000) | AID 651768; also: % is scaled to controls: 0 for no effect and ±100 for the full control effect; nearly all actives have a fitted effect of over 55% in size
Target sequence (Q14191 whole entry, looked up): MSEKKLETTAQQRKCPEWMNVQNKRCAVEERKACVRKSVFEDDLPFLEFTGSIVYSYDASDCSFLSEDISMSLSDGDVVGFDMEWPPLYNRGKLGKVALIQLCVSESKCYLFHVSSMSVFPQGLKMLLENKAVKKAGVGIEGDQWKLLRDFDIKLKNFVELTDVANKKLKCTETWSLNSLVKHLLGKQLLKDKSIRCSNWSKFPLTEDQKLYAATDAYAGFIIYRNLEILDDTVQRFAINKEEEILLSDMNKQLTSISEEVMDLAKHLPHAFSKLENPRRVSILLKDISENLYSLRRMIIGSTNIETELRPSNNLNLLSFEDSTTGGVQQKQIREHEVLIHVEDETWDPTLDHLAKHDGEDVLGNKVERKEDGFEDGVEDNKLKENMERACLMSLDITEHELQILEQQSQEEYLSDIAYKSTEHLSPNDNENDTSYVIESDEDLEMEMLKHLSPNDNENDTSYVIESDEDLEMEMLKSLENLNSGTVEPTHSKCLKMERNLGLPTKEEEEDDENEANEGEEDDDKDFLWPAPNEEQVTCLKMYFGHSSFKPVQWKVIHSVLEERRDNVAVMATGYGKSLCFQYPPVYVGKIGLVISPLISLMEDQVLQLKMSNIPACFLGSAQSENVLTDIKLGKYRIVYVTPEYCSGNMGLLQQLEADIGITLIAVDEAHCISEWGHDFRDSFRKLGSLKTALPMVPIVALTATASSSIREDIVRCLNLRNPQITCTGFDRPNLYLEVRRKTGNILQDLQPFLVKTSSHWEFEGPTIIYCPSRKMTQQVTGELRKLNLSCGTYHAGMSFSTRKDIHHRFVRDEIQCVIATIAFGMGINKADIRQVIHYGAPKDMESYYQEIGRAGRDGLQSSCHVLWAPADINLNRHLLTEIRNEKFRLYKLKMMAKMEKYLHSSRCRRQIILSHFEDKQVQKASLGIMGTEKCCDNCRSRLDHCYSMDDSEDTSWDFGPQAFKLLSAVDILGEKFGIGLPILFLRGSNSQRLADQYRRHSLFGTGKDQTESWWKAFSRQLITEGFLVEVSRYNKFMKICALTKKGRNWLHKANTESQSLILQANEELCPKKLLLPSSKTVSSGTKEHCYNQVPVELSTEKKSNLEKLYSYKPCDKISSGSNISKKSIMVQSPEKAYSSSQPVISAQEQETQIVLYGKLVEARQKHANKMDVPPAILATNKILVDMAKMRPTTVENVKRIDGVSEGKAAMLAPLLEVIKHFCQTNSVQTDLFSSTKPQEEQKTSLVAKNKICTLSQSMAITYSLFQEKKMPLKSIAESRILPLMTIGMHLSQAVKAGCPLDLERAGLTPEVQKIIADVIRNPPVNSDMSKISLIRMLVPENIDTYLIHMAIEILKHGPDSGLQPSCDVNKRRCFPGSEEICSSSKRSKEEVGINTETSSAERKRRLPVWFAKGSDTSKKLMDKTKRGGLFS
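Fluorescence dequenching readout, ex 525 nm/em 598 nm, kinetic mode: forked duplex DNA (100 nM final) with adjacent fluorophore and quencher unwound by WRN (20 nM final) with 2 mM ATP. Compound preincubation 15 min, room temperature.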
FEN1 inh = blocks human flap endonuclease 1; Recombinant FEN1 flap cleavage, fluorescence, 15 min; actives 0.35% (n = 390,000); Potency, µM (series often up to 114 µM), for inactives: at the highest dose activity change, negative = inhibition, hits mostly inhibitors; also: % is scaled to controls: 0 for no effect and ±100 for the full control effect; nearly all actives have a fitted effect of over 65% in size
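Compounds are tested as a concentration series against 10 nM FEN1; after a 15 min room-temperature preincubation, 50 nM substrate starts cleavage, with plate reads at 0 and 15 min. Normalized responses are fitted by a Hill equation.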
Pol eta inh = blocks human DNA polymerase eta activity; AID 588591; Q9Y253; Potency, µM (doses to about 114 µM), for inactives: at the highest dose activity change, negative = inhibition, actives largely listed as inhibitors; actives 1.2% (n = 390,000); recombinant Pol eta, fluorescent DNA replication assay; also: % is scaled to controls: 0 for no effect and ±100 for the full control effect
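Pol eta at 10 nM preincubated with compounds 15 min at room temperature; reaction started with fluorescent substrate (50 nM final) and read kinetically at 0 and 10 min.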
Pol beta inh = inhibitors of human DNA polymerase beta; Pol beta primer extension/strand displacement, fluorescence kinetic; Potency, µM (highest dose often 114 µM), for inactives: top-dose activity change, negative = inhibition, usual class: inhibitors; actives 1.3% (n = 340,000); AID 485314; also: % is scaled to controls: 0 for no effect and ±100 for the full control effect
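Values derive from four-parameter Hill fits of normalized kinetic data: reads at 0 and 10 min following addition of 50 nM substrate to 10 nM Pol beta preincubated 15 min with compound.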
Pol iota inh = inhibitors of human DNA polymerase iota; Q9UNA4; Pol iota fluorescent replication assay, 10 min; Potency, µM (titrated, usually from 115 µM), without a hit: at the top dose activity, negative = inhibition, most hits filed as inhibitors; AID 588590; actives 1% (n = 390,000)
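Fluorescent replication assay read twice, at 0 min and 10 min after adding 50 nM (final) substrate. Enzyme (10 nM) and compounds were first incubated 15 min at room temperature; enzyme-free buffer wells were negative controls.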
Numbers without * were called inactive; ? = inconclusive; / = no result shown; ! = a repeat was not active; [ ] = dose if it differs, or a comment. Calls follow the shape of the dose curve; as a rule, active = well fitted curve in the direction sought with a large enough effect; inconclusive = small, poorly fitted or top-dose-only effect, or another doubt; inactive = no such curve, though single readings can be large; an effect the other way counts as inactive or inconclusive. Potency is read from the fitted curve at half-maximal effect.

SMILES | POLK inh | WRN helicase inh | FEN1 inh | Pol eta inh | Pol beta inh | Pol iota inh
CC(=O)c1cccc(-c2ccnc3c2CC(C(=O)Nc2ccc4c(c2)OCO4)O3)c1 (configuration not stated) | / | -7.5% | / | / | / | /
Cn1nnnc1SCC1=C(C(=O)O)N2C(=O)[C@@H](NC(=O)[C@@H](O)c3ccccc3)[C@@H]2SC1 | -15.8%[12 µM] | / | / | / | / | /
O=C1c2c(O)cccc2Cc2cccc(O)c21 | 22.4µM*! | -5.9% | 9.3% | -20.6% | / | 7.6%
O=C(O)c1ccc(/C=C2\SC(=S)N(Nc3ccccc3)C2=O)cc1 | ? | 1.3%[11.6 µM] | -5.4% | -1.6% | -22.9% | ?
COCCn1c(SCC(=O)NCc2ccco2)nc2cccnc21 | -20.6% | -16.0% | -1.1% | ? | 44.7µM* | ?
COc1ccc(CN(CCO)CCO)cc1[N+](=O)[O-] | 5.6% | -2.9% | 13.9% | 5.9% | 45.0% | 12.0%
O=C(OCc1cc(=O)n2nc(-c3cccs3)sc2n1)c1ccccc1Br | -25.4% | / | 8.2% | 79.4µM* | 20µM* | ?
Nc1ccc(-c2nc3ccc(-c4nc5ccc(N)cc5[nH]4)cc3[nH]2)cc1 | 2.67µM* | / | 35.5µM* | 6.31µM* | 1.41µM* | 3.98µM*
O=C(Nc1ccc(-c2nc3ccccc3o2)c(O)c1)c1cc(-n2cnnc2)ccc1Cl | -1.2% | -22.0% | ? | -20.3% | 35.5µM* | ?
CCn1c(CSc2nnc(-c3ccncc3)n2C)nc2cc(C(=O)O)ccc21 | -9.0% | 70.8µM* | ? | -23.4% | -24.9% | 25.1µM*
O=C(O)c1cc2cccc([N+](=O)[O-])c2[nH]1 | 44.7µM*! | / | ? | / | / | 70.8µM*!
Cc1ccc2c(c1)-c1ccccc1S(=O)(=O)N2 | 0.6% | -2.9% | -0.5% | -7.1% | 6.6% | 14.3%
COc1c2ccccc2nc2occc12 | -6.6%[60.1 µM] | / | / | / | / | /
O=C1CCC[C@@H]2[C@@H](Cc3ccccc3)[C@@H](Nc3ccccc3)C[C@@H]3CCN1[C@@H]32 | 13.2% | / | -7.5% | / | / | -5.4%
Cc1ccc(S(=O)(=O)N2CCOCC2)cc1NC(=O)CSc1nnc(COc2ccccc2F)n1N | -5.8% | 4.6% | -10.1% | -11.2% | / | 21.1%
CN(C)c1ccc(C=c2c3cc([N+](=O)[O-])ccc3n3c2cc(-c2ccccc2)[n+]3C)cc1 | -24.2% | 35.5µM* | 56.2µM* | 0.3% | / | ?
O=C(Sc1n[nH]c(=O)[nH]c1=O)c1ccccc1 | -0.3% | 17.8µM* | 0.8% | -12.3% | / | ?
Cn1cc(NC(=O)c2cc(NC(=O)c3cc(NC=O)cn3C)cn2C)cc1C(=O)NCCC(=N)N | 0.794µM* | / | / | / | 14.1µM* | /
COc1ccc2c(c1)C(c1ccccc1OC)CC(=O)O2 (configuration not stated) | 39.8µM* | / | / | / | / | /
Cc1ccc(NS(=O)(=O)c2cc([N+](=O)[O-])ccc2NNC(=S)Nc2cccc(Cl)c2)c(C)c1 | -31.1% | ? | ? | 39.8µM* | ? | -7.9%
CC(=O)Nc1cccc(OCCCOc2cccc([N+](=O)[O-])c2)c1 | -4.2% | 1.2% | -1.1% | -22.8% | / | 17.7%
CCC1=NN2C(=N)/C(=C\c3cccn3-c3ccc(Cl)cc3)C(=O)N=C2S1 | -20.2% | -23.0% | -0.9% | ? | 28.2µM* | ?
O=C(CCCCCCCC(=O)NNC(=O)Nc1ccccc1)NNC(=O)Nc1ccccc1 | -31.7% | -34.0% | 8.7% | -29.0% | 31.6µM* | ?
COc1ccc(-c2noc(-c3ccc(NC4CCCCC4)c([N+](=O)[O-])c3)n2)cc1OC | 2.3% | / | 16.0% | -17.4% | 7.5% | 18.4%
CC1(C)c2ccccc2N2CC(=O)N(CC(N)=O)C21C (configuration not stated) | 44.7µM* | 56.2µM* | 79.4µM* | ? | 44.7µM* | ?
SMILES | POLK inh | WRN helicase inh | FEN1 inh | Pol eta inh | Pol beta inh | Pol iota inh
O=C(OCC(=O)N1CCN(c2ccccc2)CC1)c1cccc([N+](=O)[O-])c1 | 2.3% | -10.9% | -2.7% | -17.3% | / | -0.8%
O=C1OCC2OC(O)C(O)C(O)C2OC(=O)c2cc(O)c(O)c(O)c2-c2c(O)c(O)c3oc(=O)c4c(c(O)c(O)c5oc(=O)c2c3c54)-c2c1cc(O)c(O)c2O (configuration not stated) | / | / | / | / | 0.159µM* | /
CCOc1ccccc1N1CCN(S(=O)(=O)c2ccc3c4c(cccc24)C(=O)N3)CC1 | 44.7µM* | ? | ? | 79.4µM* | ? | 14.1µM*
O=C1CCCC/C1=C\Nc1ccc(O)cc1 | -2.7% | -4.2% | -3.1% | -3.3% | -4.1% | 25.1µM*
Nc1c(/C=C2\C=Nc3ccccc32)c(=O)nc2sc(CC(=O)N3CCOCC3)nn12 | -2.8% | -12.3% | 19.2% | -14.7% | 1.8% | 4.3%
O=C(N/N=C\C=C\c1ccc(Br)cc1)c1ccc2c(c1)OCO2 | -13.4% | -17.1% | 0.5% | -17.7% | 35.5µM* | ?
Cc1cc(C)cc(NC(=O)Cn2nnc(-c3nc(-c4ccncc4)no3)c2N)c1 | -6.2% | / | -5.6% | 0.6% | ? | 24.5%
O=C1C(=O)C(c2ccc(O)cc2O)Oc2cc(O)cc(O)c21 (configuration not stated) | 12.6µM* | / | 20µM* | / | / | 10µM*
COc1cccc2c1Oc1ncccc1N(C(=O)CCC(=O)NCc1ccc(F)cc1)C2 | -12.5% | 2.0% | 20.0% | -4.9% | -9.9% | -14.2%
Cc1cn([C@H]2C[C@H](O)[C@@H](/C=C/C(=O)NCc3ccco3)O2)c(=O)[nH]c1=O | / | -5.3% | / | / | / | /
C=C(C)CC1N(c2cccc(OC)c2)C(=O)C2C(C(=O)O)C3C=CC21O3 (configuration not stated) | -2.6% | -3.9% | -14.8% | -9.4% | 38.3% | -22.0%
Cc1ccc(CNC(=O)CCNS(=O)(=O)c2ccc3c(c2)CCCC(=O)N3)cc1 | 7.8% | / | -1.4% | 1.8% | 18.4% | -16.9%
COc1ccc(CNc2ncncc2-c2cccc(NS(C)(=O)=O)c2)c(OC)c1 | -1.1%[60.1 µM] | / | / | / | / | /
CCCCn1c(C)cc2c(c1=O)C1O[C@](c3ccsc3)(Cc3ccccc31)O2 | / | / | / | / | 2.24µM* | /
O=C1c2c(O)cc(O)cc2OC(c2ccc(O)c(O)c2)C1O (configuration not stated) | 5.97µM* | / | / | 5.62µM* | 1.89µM* | 3.98µM*
O=C1C=C(Nc2ccc(O)cc2)CC(c2ccco2)C1 (configuration not stated) | -3.2% | -2.3% | 9.2% | ? | -21.1% | -5.0%
O=C(CSc1ncccc1C(=O)Oc1ccccc1Cl)Nc1ccc(C(F)(F)F)cc1Cl | -2.7%[60.1 µM] | / | -14.9% | -14.5% | 1.5% | 7.0%
C=CCn1c(SCC(=O)NCCCC)nc2scc(-c3ccco3)c2c1=O | 39.8µM* | ? | -11.7% | 10µM* | 22.4µM* | 20µM*
Nc1ncc(Br)cc1N=Cc1ccccc1 | -27.8% | ? | 6.2% | -23.9% | 39.8µM* | 10µM*
